According to PubChem BioAssay AID1159580 (chemical genetic matrix, 2015):
About 2,000 (36%) of roughly 5,500 compounds were called active. Roughly 18% stayed inconclusive and do not appear here. No stated cut-off is given here; in the data, active means normalized growth mostly below about 0.91 (no sharp cut-off); inconclusive means no clear call, values can overlap the other calls; inactive means mostly above about 0.92. This is one part of the list.

Experiment: chemical genetic growth profiling, strain panel (AID 1159580);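 further: tested at 20 µM; growth read once vehicle control cultures reached saturation at 30 °C; 1 = growth at the plate median or of vehicle wells; lower values mean less growth of the strain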
Conditions: growth OD

Measured: normalized growth

COc1cccc2c1cc([N+](=O)[O-])c1c(C(=O)O)cc3c(c12)OCO3
inactive: S. cerevisiae deletion strains, locus YJR066W, strain TOR1, active compounds read low 0.912 | S. cerevisiae deletion strains, locus YJR075W, strain HOC1, active compounds read low 1.04 | S. cerevisiae deletion strains, locus YKL009W, strain mrt4, active compounds read low 0.967 | S. cerevisiae deletion strains, locus YKL068W, active compounds read low 1.01 | S. cerevisiae deletion strains, locus YKL085W, strain MDH1 (second series), active compounds read low 0.999 | S. cerevisiae deletion strains, locus YKL085W, strain MDH1, active compounds read low 0.999 | S. cerevisiae deletion strains, locus YKL160W, strain elf1, active compounds read low 1.01 | S. cerevisiae deletion strains, locus YKL190W, strain CNB1, active compounds read low 1.02 | S. cerevisiae deletion strains, locus YKR001C, strain vps1, active compounds read low 1.03 | S. cerevisiae deletion strains, locus YKR026C, strain gcn3, active compounds read low 1.02 | S. cerevisiae deletion strains, locus YKR091W, strain srl3, active compounds read low 1.02 | S. cerevisiae deletion strains, locus YLL001W, strain dnm1, active compounds read low 1.01 | S. cerevisiae deletion strains, locus YLL026W, active compounds read low 1.01 | S. cerevisiae deletion strains, locus YLL041C, strain sdh2, active compounds read low 1.01 | S. cerevisiae deletion strains, locus YLR027C, strain aat2, active compounds read low 1.02 | S. cerevisiae deletion strains, locus YLR039C, strain RIC1, active compounds read low 1.06 | S. cerevisiae deletion strains, locus YLR058C, strain SHM2, active compounds read low 1.01 | S. cerevisiae deletion strains, locus YLR102C, strain apc9, active compounds read low 1.02 | S. cerevisiae deletion strains, locus YLR113W, strain HOG1, active compounds read low 0.971 | S. cerevisiae deletion strains, locus YLR221C, strain rsa3, active compounds read low 1.02 | S. cerevisiae deletion strains, locus YLR258W, strain gsy2, active compounds read low 1.03 | S. cerevisiae deletion strains, locus YLR262C, strain YPT6 (second series), active compounds read low 1 | S. cerevisiae deletion strains, locus YLR262C, strain YPT6, active compounds read low 1.07 | S. cerevisiae deletion strains, locus YLR268W, strain sec22, active compounds read low 1.06 | S. cerevisiae deletion strains, locus YLR320W, strain mms22, active compounds read low 1.02 | S. cerevisiae deletion strains, locus YLR330W, strain CHS5, active compounds read low 1.02 | S. cerevisiae deletion strains, locus YLR342W, strain FKS1 (second series), active compounds read low 0.989 | S. cerevisiae deletion strains, locus YLR342W, strain FKS1, active compounds read low 1.04 | S. cerevisiae deletion strains, locus YLR357W, strain rsc2, active compounds read low 1.01 | S. cerevisiae deletion strains, locus YLR370C, strain arc18, active compounds read low 1.03 | S. cerevisiae deletion strains, locus YLR371W, strain rom2, active compounds read low 1.03 | S. cerevisiae deletion strains, locus YLR384C, strain iki3, active compounds read low 1 | S. cerevisiae deletion strains, locus YLR418C, strain cdc73, active compounds read low 1.01 | S. cerevisiae deletion strains, locus YML016C, strain PPZ1, active compounds read low 1.01 | S. cerevisiae deletion strains, locus YML032C, strain rad52, active compounds read low 0.99 | S. cerevisiae deletion strains, locus YML120C, strain ndi1, active compounds read low 1.02 | S. cerevisiae deletion strains, locus YML124C, strain tub3, active compounds read low 1.01 | S. cerevisiae deletion strains, locus YMR058W, strain fet3, active compounds read low 1.02 | S. cerevisiae deletion strains, locus YMR078C, strain ctf18, active compounds read low 1.02 | S. cerevisiae deletion strains, locus YMR125W, strain sto1, active compounds read low 1.03 | S. cerevisiae deletion strains, locus YMR129W, active compounds read low 1.02 | S. cerevisiae deletion strains, locus YMR205C, strain PFK2, active compounds read low 1.05 | S. cerevisiae deletion strains, locus YMR223W, strain ubp8, active compounds read low 1.01 | S. cerevisiae deletion strains, locus YMR231W, strain pep5, active compounds read low 1.03 | S. cerevisiae deletion strains, locus YMR307W, strain GAS1, active compounds read low 0.988 | S. cerevisiae deletion strains, locus YNL067W, strain RPL9B, active compounds read low 1.04 | S. cerevisiae deletion strains, locus YNL071W, strain lat1, active compounds read low 1.02 | S. cerevisiae deletion strains, locus YNL183C, strain NPR1, active compounds read low 0.917 | S. cerevisiae deletion strains, locus YNL209W, strain ssb2, active compounds read low 1.02 | S. cerevisiae deletion strains, locus YNL233W, strain BNI4, active compounds read low 1.03 | S. cerevisiae deletion strains, locus YNL248C, strain rpa49, active compounds read low 1.01 | S. cerevisiae deletion strains, locus YNL250W, strain rad50, active compounds read low 1.01 | S. cerevisiae deletion strains, locus YNL271C, strain bni1, active compounds read low 1.01 | S. cerevisiae deletion strains, locus YNL298W, strain CLA4, active compounds read low 0.97 | S. cerevisiae deletion strains, locus YNL307C, strain MCK1, active compounds read low 1.03 | S. cerevisiae deletion strains, locus YNL322C, strain KRE1 (second series), active compounds read low 1.01 | S. cerevisiae deletion strains, locus YNL322C, strain KRE1, active compounds read low 1 | S. cerevisiae deletion strains, locus YNR049C, strain mso1, active compounds read low 1.02 | S. cerevisiae deletion strains, locus YNR052C, strain pop2, active compounds read low 1 | S. cerevisiae deletion strains, locus YOL006C, strain TOP1, active compounds read low 1.09 | S. cerevisiae deletion strains, locus YOL012C, strain htz1 1.07 | S. cerevisiae deletion strains, locus YOL147C, strain pex11, active compounds read low 1.01 | S. cerevisiae deletion strains, locus YOR001W, strain rrp6, active compounds read low 1.01 | S. cerevisiae deletion strains, locus YOR061W, strain CKA2, active compounds read low 1.02 | S. cerevisiae deletion strains, locus YOR069W, strain VPS5, active compounds read low 1.01 | S. cerevisiae deletion strains, locus YOR070C, strain gyp1, active compounds read low 1.01 | S. cerevisiae deletion strains, locus YOR080W, strain dia2, active compounds read low 1.02 | S. cerevisiae deletion strains, locus YOR083W, strain WHI5, active compounds read low 1 | S. cerevisiae deletion strains, locus YOR106W, strain vam3, active compounds read low 1.01 | S. cerevisiae deletion strains, locus YOR136W, strain idh2, active compounds read low 1.02 | S. cerevisiae deletion strains, locus YOR144C, strain elg1, active compounds read low 1.01 | S. cerevisiae deletion strains, locus YOR184W, strain ser1, active compounds read low 1 | S. cerevisiae deletion strains, locus YOR231W, strain MKK1, active compounds read low 0.928 | S. cerevisiae deletion strains, locus YOR265W, strain rbl2, active compounds read low 1.01 | S. cerevisiae deletion strains, locus YOR270C, strain vph1, active compounds read low 1.04 | S. cerevisiae deletion strains, locus YOR290C, strain snf2, active compounds read low 0.995 | S. cerevisiae deletion strains, locus YOR316C, strain cot1, active compounds read low 1.02 | S. cerevisiae deletion strains, locus YPL051W, strain arl3, active compounds read low 1.01 | S. cerevisiae deletion strains, locus YPL055C, strain LGE1, active compounds read low 1.04 | S. cerevisiae deletion strains, locus YPL078C, strain atp4, active compounds read low 1.01 | S. cerevisiae deletion strains, locus YPL106C, strain sse1, active compounds read low 1.03 | S. cerevisiae deletion strains, locus YPL240C, strain hsp82, active compounds read low 1.01 | S. cerevisiae deletion strains, locus YPL241C, strain CIN2, active compounds read low 1.01 | S. cerevisiae deletion strains, locus YPL256C, strain CLN2, active compounds read low 0.926 | S. cerevisiae deletion strains, locus YPR119W, strain clb2, active compounds read low 1.02 | S. cerevisiae deletion strains, locus YPR141C, strain kar3, active compounds read low 1.02 | S. cerevisiae deletion strains, locus YPR163C, strain tif3, active compounds read low 1.02 | S. cerevisiae deletion strains, locus YPR167C, strain met16, active compounds read low 1.02 | S. cerevisiae deletion strains, strain wtn01, active compounds read low 1.05 | S. cerevisiae strains, strain wild type, active compounds read low 1.02
